# PLK1 PBD block – inhibitors of human PLK1 polo-box domain binding. Plk1 PBD binding of FITC phosphopeptide, fluorescence polarization. AID 720504. Potency, µM, for inactives: max response, negative = inhibition, actives largely listed as inhibitors. hit rate 2.8% among 360,000; also: series mostly up to about 57 µM; % is scaled to controls: 0 for no effect and ±100 for the full control effect; nearly all actives have a fitted effect of over 65% in size
# HP1b chromo inh – blocks HP1-beta chromodomain binding to methylated histone tails | AlphaScreen HP1-beta / biotin-H3K9me3 peptide binding | Potency, µM (titrated, usually from 114 µM), for the others: top-dose activity change, negative = inhibition, most hits filed as inhibitors | hit rate 0.56% among 390,000; also: nearly all actives have a fitted effect of over 70% in size
# Target sequence (P83916 whole entry, looked up): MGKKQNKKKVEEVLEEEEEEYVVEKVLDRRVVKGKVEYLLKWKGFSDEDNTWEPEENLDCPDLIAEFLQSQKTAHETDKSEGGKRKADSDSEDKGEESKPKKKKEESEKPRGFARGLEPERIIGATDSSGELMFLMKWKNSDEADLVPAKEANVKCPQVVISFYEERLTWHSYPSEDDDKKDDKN
#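 HP1-beta protein (50 nM final) preincubated 30 min at room temperature with biotinylated H3(1-18)K9me3 peptide (50 nM) in PBS pH 7.4, 0.01% Tween-20, then compound added for 30 min. AlphaScreen streptavidin donor/nickel chelate acceptor beads (10 ug/mL final), 30 min dark, luminescence read.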
# G9a inh – inhibitors of human histone lysine methyltransferase G9a; Q96KQ7; hit rate 8.8% among 350,000; G9a H3K9 monomethylation, AlphaScreen, 2 h; Potency, µM (series often up to 102 µM), for inactives: at the highest dose activity, negative = inhibition, usual class: inhibitors; also: % is scaled to controls: 0 for no effect and ±100 for the full control effect; nearly all actives have a fitted effect of over 75% in size
# Target sequence (Q96KQ7 913-1193 limits assumed): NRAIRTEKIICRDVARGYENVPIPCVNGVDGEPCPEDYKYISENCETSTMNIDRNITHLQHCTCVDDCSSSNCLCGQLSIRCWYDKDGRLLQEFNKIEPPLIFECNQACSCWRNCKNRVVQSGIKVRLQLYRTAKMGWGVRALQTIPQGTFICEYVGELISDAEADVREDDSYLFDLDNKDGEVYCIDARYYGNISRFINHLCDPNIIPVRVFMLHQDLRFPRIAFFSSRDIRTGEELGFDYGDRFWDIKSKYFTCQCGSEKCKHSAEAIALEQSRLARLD
#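 G9a (20 nM) preincubated 15 min RT with compounds, then 500 nM biotinylated H3K9 peptide and 20 uM SAM added; 2 h RT reaction. Monomethyl-H3K9 product detected by AlphaScreen with anti-H3K9me1 antibody, streptavidin donor and anti-rabbit IgG acceptor beads.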
# ALOX12 inh – blocks human arachidonate 12S-lipoxygenase. P18054. purified 12hLO, xylenol orange hydroperoxide absorbance. Potency, µM (titrated, usually from 108 µM), for inactives: at the highest dose activity change, negative = inhibition, most hits filed as inhibitors. hit rate 1.1% among 580,000; also: % is scaled to controls: 0 for no effect and ±100 for the full control effect
#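 Purified human 12hLO at 150 nM in 25 mM Hepes, 0.01% Triton X-100, pH 7.0, preincubated 15 min at room temperature with compound. Reaction started with 40 uM arachidonic acid, 30 min at room temperature. Hydroperoxide measured by Fe-xylenol orange, 573/405 nm absorbance ratio.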
# JMJD2A Tudor – JMJD2A Tudor domain (human) inhibition; AlphaScreen JMJD2A-Tudor / H3K4me3 peptide binding; Potency, µM (doses to about 114 µM), for the others: top-dose activity change, negative = inhibition, hits mostly inhibitors; hit rate 4.4% among 390,000; AID 504339; also: % is scaled to controls: 0 for no effect and ±100 for the full control effect; nearly all actives have a fitted effect of over 50% in size
# BAZ2B block – inhibitors of human BAZ2B bromodomain. Q9UIF8. AlphaScreen BAZ2B-H3K14Ac peptide displacement. Potency, µM (series often up to 114 µM), for the others: at the highest dose activity change, negative = inhibition, usual class: inhibitors. hit rate 4.4% among 360,000. AID 504333; also: % is scaled to controls: 0 for no effect and ±100 for the full control effect; nearly all actives have a fitted effect of over 60% in size
#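 In this displacement format the biotinylated H3(5-23) peptide acetylated at Lys14 serves as ligand at 50 nM, with BAZ2B at 50 nM in PBS pH 7.4 containing 0.01% Tween-20. Donor and acceptor beads are 10 ug/mL final.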
# * = called active by the depositor; ? = inconclusive; · = not tested or not shown; [ ] = dose if it differs, or a comment. Shown are actives, neighbours in structure and some others; about 9% of the full set was active somewhere. Calls follow the shape of the dose curve; as a rule, active = well fitted curve in the direction sought with a large enough effect; inconclusive = small, poorly fitted or top-dose-only effect, or another doubt; inactive = no such curve, though single readings can be large; an effect the other way counts as inactive or inconclusive. Potency is read from the fitted curve at half-maximal effect.
SMILES,PLK1 PBD block,HP1b chromo inh,G9a inh,ALOX12 inh,JMJD2A Tudor,BAZ2B block
CCOC(=O)[C@]12CCCC=C1N(Cc1ccccc1)C(=O)[C@H](CC(=O)NCc1cccc(C(F)(F)F)c1)C2,-9.1%,·,·,-11.1%,·,·
Cc1ccc(-c2cc(C(=O)N3CCCc4ccccc43)c3ccccc3n2)cc1,-8.3%,8.8%,-34.2%[12.7 µM],14.0%,-26.3%,-35.4%
Cc1ccccc1C(=O)N1CC2(Cc3ccccc3N([S+](C)(=O)[O-])C2)C1,·,·,·,44.7µM*,·,·
Oc1ccc(O)cc1,·,·,5.97µM*,?,·,·
O=C(CCN1CCN(c2ccccc2F)CC1)Nc1ccc(F)cc1,1.4%,50.1%,4.2%[0.501 µM],11.2%,8.8%,-5.9%
COc1ccc(-n2c(CNC(=O)COc3ccc(Cl)cc3)n[nH]c2=S)cc1,-23.7%,-5.9%,2.51µM*,?,12.6µM*,-6.4%
O=C(O)Cn1cc(/C=C2\SC(=O)N(c3ccccc3)C2=O)c2ccccc21,-1.3%,31.6%,?,-17.6%,-18.9%,-17.4%
Cc1ccc(Nc2ccc(N)cc2S(=O)(=O)O)cc1,-9.0%,-0.6%,31.6µM*,?,-31.0%,?
O=C(NC(=S)NNC(=O)c1ccccc1[N+](=O)[O-])c1ccccc1,?,?,2.51µM*,?,28.2µM*,-3.0%
CCOc1ccc(-n2nnnc2SCC(=O)NNC(=O)c2ccco2)cc1,11.9µM*,-6.7%,·,-8.8%,22.4µM*,-0.3%
CC1(C)CC(=O)C2=C(C1)N(c1ccccc1C#N)C(N)=C(C#N)C2c1cccs1 (stereo not given),-5.0%,-4.8%,39.8µM*,?,?,56.2µM*
O=C(NC1(C(F)(F)F)NC(=O)N(Cc2ccccc2)C1=O)c1cccs1 (stereo not given),-4.6%,14.3%,·,-2.6%,-21.6%,·
CC(C)[C@H](NC(=O)c1ccccc1Cl)C(=O)Nc1nc(-c2ccccn2)cs1,-3.6%,18.4%,-4.4%,40.5%,44.7µM*,31.6µM*
CC12CCC(C(=O)N3CCN(C(c4ccccc4)c4ccccc4)CC3)(OC1=O)C2(C)C (stereo not given),-6.7%,4.9%,-30.0%[59 µM],?,-30.6%,-5.0%
CCc1c(C)sc(NC(=O)c2cc(-c3ccc(OC)cc3)on2)c1C#N,·,9.0%,10µM*,-4.3%,2.4%,-2.5%
CC(C)c1nccn1S(=O)(=O)c1cccc([N+](=O)[O-])c1,2.1%,26.5%,-7.4%,-5.8%,-4.3%,2.6%
COc1ccc(Nc2nc(C)c(C(C)=O)s2)cc1,3.3%,·,·,44.7µM*,·,·
O=C([C@@H]1C[C@H](Oc2ccccc2)CN1C(=O)C1CC1)N1CCCC1,·,·,·,49.8%,·,·
Cc1ccc(-c2cc(C(=O)Nc3nccs3)c3ccccc3n2)o1,?,17.0%,4.47µM*,1.41µM*,?,-36.3%
CCOC(=O)N1CCC(NC(=O)c2cccc3c2C(=O)N(CCOC)C3)CC1,-6.5%,13.2%,3.3%,0.9%,-19.7%,10.8%
CCC(=O)NC(=S)NNC(=O)COc1ccc(Br)cc1,-14.6%,23.4%,8.91µM*,0.3%,-11.1%,-11.9%
CCn1c(COc2ccc(Cl)cc2)n[nH]c1=S,·,·,·,15.8µM*,·,·
COC(=O)c1cc(NS(=O)(=O)c2cc(Br)cc3c2N(C(C)=O)CC3)cc(C(=O)OC)c1,·,36.6%,-14.0%[59 µM],-31.9%,4.5%,70.8µM*
CC(C)NC(=O)COc1ccc(S(=O)(=O)N2CCOCC2)cc1,-9.1%,38.7%,-33.6%,-23.1%,-1.9%,7.6%
C1CCCCCC2(CCCCC1)OCC(CN1CCOCC1)O2 (stereo not given),3.8%,22.9%,13.1%[59 µM],-20.2%,-10.6%,-2.0%
SMILES,PLK1 PBD block,HP1b chromo inh,G9a inh,ALOX12 inh,JMJD2A Tudor,BAZ2B block
NC(=O)CC(O)c1cccc(Cl)c1 (stereo not given),26.7µM*,-11.9%,32.2%,-8.0%,-9.2%[11.4 µM],-1.9%
COc1cc([N+](=O)[O-])ccc1NC(=O)Cc1ccccc1,-12.8%,15.1%,-8.9%,-1.7%,-20.3%,-36.5%
CN(C1CCCCC1)S(=O)(=O)c1ccc2c(c1)c(=O)c(C(=O)NCCN1CCCC1)cn2C,-6.0%,30.3%,?,?,-9.2%,-21.0%
CCNC(=S)N1CCN=C1Nc1nc(C)cc(C)n1,2.6%,23.2%,-2.7%,-16.9%,-4.6%,2.8%
Cc1[nH]n(C(N)=S)c(=O)c1N=Nc1cccc(Cl)c1,?,-0.8%,39.8µM*,0.0%,-25.8%,-4.0%
CCc1cccc(NC(=O)c2nnn(Cc3ccc(SC)cc3)c2N)c1,·,20.1%,-2.2%[59 µM],-4.4%,-18.2%,-0.9%
O=C(N/N=C/c1cc([N+](=O)[O-])ccc1O)c1ccncc1,-1.5%,42.6%,·,-7.2%,22.4µM*,10µM*
Cc1ccc(C(OCC(O)CN2CCCCC2CO)c2ccccc2)cc1 (stereo not given),0.2%,22.4%,7.6%[12.7 µM],?,44.7µM*,50.1µM*
O=[N+]([O-])c1ccc(/C=N/Nc2nc(NCc3ccccc3)nc(N3CCOCC3)n2)cc1,-11.5%,57.2%,29.9%,1.6%,-24.5%,-6.2%
O=C(O)c1cc(S(=O)(=O)NC(Cc2c[nH]c3ccccc23)C(=O)O)ccc1Cl (stereo not given),-10.3%,39.4%,44.7µM*,-1.3%,-11.1%,-36.4%
COc1cccc2cc(C(=O)C3=C(O)C(=O)N(CCN4CCOCC4)C3c3cccs3)oc12 (stereo not given),-15.6%,7.1%,17.3%[59 µM],?,79.4µM*,-7.9%
Cc1nc(NC(=O)C(Cl)Cl)sc1C(=O)N(C)C,?,9.7%,?,?,79.4µM*,?
Cc1ccc(C)n1C1C(=O)N(Cc2ccc(C(F)(F)F)cc2)c2ccc(F)cc21 (stereo not given),·,·,·,25.1µM*,·,·
COC(=O)[C@]12C[C@H](CC(=O)N3CCOCC3)C(=O)N(Cc3ccccc3)C1=C[C@H](C1CCCC1)O[C@@H]2C,·,·,·,-10.1%,·,·
Cc1cc(-c2ccccc2)cc(-c2ccccc2)[n+]1C,-1.4%,23.3%,8.5%,-7.3%,6.5%,1.4%
CCOc1ccc(CN2CCNC(=O)C2CC(=O)NCCCOc2cccnc2)cc1 (stereo not given),?,19.2%,?,27.4%,?,-16.4%[57.1 µM]
C#CCOCCOCCOCCNc1nc(N2CCOCC2)nc(N2CCN(C(=O)[C@H](CCCCN)n3cc(CCC(=O)O)nn3)CC2)n1,0.4%,22.6%,·,-15.9%,-10.5%,·
CN(C)c1ccc(-c2csc(C(O)(c3ccccc3)C(F)(F)F)n2)cc1 (stereo not given),-12.3%,·,·,17.8µM*,·,·
O=C(CC1C(=O)NCCN1C(=O)Nc1ccc(Cl)cc1)Nc1ccc(F)cc1 (stereo not given),-6.9%,1.3%,-3.7%,39.8µM*,-19.3%,-17.5%
C/C(CC1CC(COCC(C)C)OC1=O)=N\Nc1nc(-c2ccccc2)cs1 (stereo not given),21.2µM*,-14.5%,25.1µM*,?,?,?
Cc1ccc(CNC(=O)[C@H]2CCC[C@@H](O)C2)c2cccnc12,·,·,·,0.1%,·,·
Cc1nc(N2CCCC2)ncc1C(=O)N1CCN(c2ccc(Cl)cc2)CC1,·,38.2%,3.7%[59 µM],-10.2%,-16.9%,79.4µM*
